Results as given in PubChem BioAssay AID504332 (National Center for Advancing Translational Sciences (NCATS), 2011).
Screen size: about 350,000 compounds; about 31,000 (8.9%) were called active. Inconclusive results (about 15%) are left out. The full list was thinned out, with actives kept by preference. A number with no mark means an inactive call. The call rests on the fitted dose curve; in most records, active means well fitted inhibition curve with a large enough effect; inconclusive means small, poorly fitted or top-dose-only effect; inactive means no such curve, though single readings can be large or run the other way.

Biological target: Histone-lysine N-methyltransferase EHMT2 (Homo sapiens) (UniProt Q96KQ7)
Experiment: qHTS Assay for Inhibitors of Histone Lysine Methyltransferase G9a; further: nearly all actives have a fitted effect of over 75% in size
Conditions: G9a H3K9 monomethylation, AlphaScreen, 2 h; series mostly up to 59 µM; activity, negative = inhibition: at the top concentration
Method in brief: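 Methyltransferase reactions run at room temperature for 2 h (20 nM enzyme, 500 nM biotin-H3K9 peptide, 20 uM SAM) after a 15 min compound preincubation; product detected by AlphaScreen beads and anti-H3K9me1 antibody.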
On the % scale 0 is the no-effect control and ±100 the full control effect; potency means the concentration at half of the fitted maximal effect.

Histone-lysine N-methyltransferase EHMT2 (Homo sapiens), sequence (Q96KQ7 913-1193 limits assumed): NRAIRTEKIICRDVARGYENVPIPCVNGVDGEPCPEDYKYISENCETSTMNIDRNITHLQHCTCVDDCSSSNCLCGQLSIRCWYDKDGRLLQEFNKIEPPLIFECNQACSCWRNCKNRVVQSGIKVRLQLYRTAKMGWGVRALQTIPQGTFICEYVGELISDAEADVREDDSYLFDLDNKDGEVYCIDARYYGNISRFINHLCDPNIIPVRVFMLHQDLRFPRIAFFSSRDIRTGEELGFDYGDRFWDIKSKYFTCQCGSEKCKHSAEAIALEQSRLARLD

SMILES | activity, negative = inhibition | Potency
CCC(CC)c1nnc(NC(=O)C2=COCCO2)s1 | – | 39.8 µM (active)
CN(C(=O)CSc1nnnn1-c1ccccc1)C1CCCCC1 | 3.58% [at 102 µM] | –
Cc1ccc(S(=O)(=O)N2CCOCC2)cc1C(=O)Nc1ccccc1N1CCCC1 | 11% [at 0.501 µM] | –
Cc1ccc(-c2nnc(CN3CCN(C)CC3)o2)cc1 | -1.5% [at 102 µM] | –
COc1cc(OC)cc(-c2c(-c3cccs3)c3cc(-c4ccc(OC)nc4)ccc3n2C)c1 | 0.323% [at 0.501 µM] | –
Cc1nnc(Sc2nc3c(c(=O)[nH]c(=O)n3C)n2Cc2ccccc2)s1 | 17.7% [at 12.7 µM] | –
CCN(CC)CCCNC(=O)c1c(O)c2cc(F)cc3c2n(c1=O)C(C)CC3 (configuration not stated) | -70% [at 102 µM] | –
CCN1C(=O)[C@H]2[C@@H](c3ccc(-c4ccc(OC)cc4)cc3)N[C@@](Cc3ccccc3)(C(=O)OC)[C@H]2C1=O | -6.39% [at 2.33 µM] | –
O=C(Nc1ccc(Oc2ccccc2)cc1)C1CCN(S(=O)(=O)c2ccc(Cl)cc2)CC1 | 4.44% | –
CC1CCCC(NC(=O)c2cc(S(=O)(=O)N3CCCCC3)ccc2Cl)C1C (configuration not stated) | 12.6% [at 12.7 µM] | –
Cc1cccc(C(=O)Nc2nnc(S(=O)(=O)N3CCCCCC3)s2)c1 | – | inactive
COc1ccc(CN(C)C(=O)CC(c2ccccc2)c2ccccc2)cc1 | 15.5% | –
N#CCCN1CCN(S(=O)(=O)c2ccc(S(=O)(=O)N3CCCC3)cc2)CC1 | 1.44% | –
Cc1c(CC(=O)N2CCN(C(=O)C3COc4ccccc4O3)CC2)c(=O)oc2c(O)c(O)ccc12 (configuration not stated) | – | 12.6 µM (active)
CCOc1ccccc1N1CCN(C(=S)Nc2ccc(S(N)(=O)=O)cc2)CC1 | 4.71% | –
O=C(CCCCCn1c(=S)[nH]c2ccsc2c1=O)NC1CCCCC1 | – | 10 µM (active)
CC(=O)c1c(C)[nH]c(C(=O)OCC(=O)Nc2c(C)cccc2C)c1C | -11.6% [at 12.7 µM] | –
Cc1ccc(S(=O)(=O)N2CCC(C(=O)Nc3cc(C)ccc3C)CC2)cc1 | 8.46% | –
Cc1ccccc1OCC(=O)Nc1ccc(S(=O)(=O)N2CCOCC2)cc1 | 2.97% [at 102 µM] | –
O=C(CN1CCN(c2ccc(F)cc2)CC1)Nc1cccc(C(F)(F)F)c1 | – | 50.1 µM (active)
Cc1cc2c(=O)n(CC(=O)NCC(=O)Nc3ccc(C(C)C)cc3)cnc2s1 | 12.3% [at 102 µM] | –
Cc1[nH]c2ccccc2c1/C=N\NC(=O)Cn1nnc(-c2ccccc2)n1 | 20.7% | –
CCN(CC)C(=O)CSc1nc2cc3c(cc2c(=O)n1CCCC(=O)NCc1ccc2c(c1)OCO2)OCO3 | 0.103% | –
CCOc1cc(/C=C(\C#N)c2nc(-c3cccs3)c(NC(C)=O)s2)ccc1O | 8.33% | –
O=C(NCCCN1CCCCCC1)c1ccc(N2CCCC2=O)cc1 | – | 22.4 µM (active)

SMILES | activity, negative = inhibition | Potency
CCCOC(=O)C1=C(C)NC2=C(C(=O)C(C(=O)OC)C(C)C2)C1c1ccc(N(C)C)cc1 (configuration not stated) | – | 44.7 µM (active)
CC1CN(C2CCN(C(=O)COc3ccccc3)CC2)CC(C)O1 (configuration not stated) | – | 8.91 µM (active)
CCc1ccccc1NC(=O)N1CCC2(CC1)Oc1ccccc1C(=O)N2Cc1ccccc1F | -23.1% | –
CCOc1ccc2nc(N3CCCC(C(=O)Nc4cc(C)ccc4C)C3)sc2c1 (configuration not stated) | -27.6% | –
CCc1ccc(C(=O)COC(=O)c2ccco2)cc1 | 3.44% [at 102 µM] | –
CCc1ccc(NC(=O)C2CCCN2S(=O)(=O)c2ccc3nc(-c4ccccc4)[nH]c3c2)cc1 (configuration not stated) | -30.7% | –
O=C(CCc1nc(CN2CCN(S(=O)(=O)c3ccc(Cl)cc3)CC2)no1)N1CCCCC1 | -46.7% | –
Cc1ccc(OCCSc2nc(C)c(Cc3ccccc3)c(=O)[nH]2)cc1 | -9.13% | –
CN(C)S(=O)(=O)N1CCC(Oc2cccc(C(=O)NCCCC3CCCC3)c2)CC1 | 69.6% [at 102 µM] | –
Cn1c(N)c(C(=O)COC(=O)/C=C/c2cccc(C(F)(F)F)c2)c(=O)n(C)c1=O | 28.8% [at 2.33 µM] | –
CCOc1ccc2c(c1)c(=O)c(S(=O)(=O)c1ccc(C)cc1)cn2CC | 6.41% [at 102 µM] | –
O=C(CN1CCN(c2ccccc2F)CC1)c1ccc2c(c1)OCO2 | – | 20 µM (active)
COc1ccc(Cl)cc1-n1c(=S)sc2c(=O)n(-c3ccc(F)cc3)c(SCC(=O)O)nc21 | – | 28.2 µM (active)
COc1cc2ccccc2cc1C(=O)Nc1ccncc1 | 1.4% [at 102 µM] | –
COc1ccc(CNC(=O)c2cc3c(=O)[nH]c4ccccc4c3s2)cc1 | 10.3% | –
Cc1cccc(CSc2nnc(NC(=O)CSc3nnc(C)s3)s2)c1 | 15.2% [at 102 µM] | –
CCOc1ccc(CCNC(=O)c2cc3c(=O)n(C)c4ccccc4c3n2C)cc1 | 8.2% | –
CCc1noc(C)c1C(=O)N1CCN(S(=O)(=O)c2cccc(C(F)(F)F)c2)CC1 | 9.9% [at 12.7 µM] | –
Cc1ccc(C)c(Nc2nnc(-c3ccc(C)c(S(=O)(=O)N4CCCCC4)c3)c3ccccc23)c1 | -34.2% | –
CCn1cc2nc(SCc3ccccc3Cl)n(CCc3ccccc3)c(=O)c2n1 | -9.1% | –
COc1ccccc1-c1noc(-c2ccc(NCc3ccccc3)c([N+](=O)[O-])c2)n1 | 9.56% | –
O=C(NC1CC(=O)N(c2ccc(F)cc2)C1)c1ccc(S(=O)(=O)N2CCCC2)cc1 (configuration not stated) | -39.5% | –
CCOc1ccc(NS(=O)(=O)c2ccc(Cl)c(C(=O)N(C)Cc3cccnc3)c2)cc1 | 9.93% [at 12.7 µM] | –
COc1ccc(Cn2c(C(=O)O)c(CNCCc3cccs3)c3ccc(OC)cc32)cc1 | 6.08% | –
COc1ccccc1Nc1nnc(SC(C)C(=O)NC2CC2)s1 (configuration not stated) | -13.1% [at 12.7 µM] | –

SMILES | activity, negative = inhibition | Potency
O=C(CC(c1cccs1)N1Cc2ccccc2C1=O)Nc1ccc(F)cc1F (configuration not stated) | -1.76% | –
COc1ccc(Cc2n[nH]c(=S)n2NC(=O)Nc2ccc(C)cc2)cc1 | – | 8.91 µM (active)
N#C/C(=C\c1ccccc1F)c1nc2ccccc2c(=O)[nH]1 | -20% | –
CN1CCN(c2ccc(S(=O)(=O)N3CCCCC3)cc2NC(=O)Cc2ccccc2F)CC1 | -2.09% | –
CC(Oc1ccc2ccccc2c1)C(=O)NNC(=S)NC(=O)c1ccco1 (configuration not stated) | – | 20 µM (active)
O=C(CNC(=O)COc1ccccc1)NCCc1ccccn1 | 13.5% | –
COc1ccc(Cn2c(=O)c3oc4ccccc4c3n(CC(=O)Nc3ccc(F)cc3F)c2=O)cc1 | 2.4% | –
COc1cccc(-c2nc(S(=O)(=O)c3ccccc3)c(N3CCOCC3)o2)c1 | -43% [at 12.7 µM] | –
O=C(COc1ccccc1F)OCc1cc(=O)n2nc(C3CCCCC3)sc2n1 | 8.46% | –
CCN(CC)S(=O)(=O)c1ccc(N2CCOCC2)c(NC(=O)c2ccc(=O)n(C)n2)c1 | -4.25% [at 12.7 µM] | –
COc1ccccc1-c1nnc(C2CCN(C(=O)c3ccc(Cl)cc3)CC2)o1 | 0.515% | –
C[C@H](NC(=O)c1[nH]cnc1C(=O)Nc1nccs1)c1ccccc1 | 8.27% [at 0.501 µM] | –
COc1ccc2sc(-c3ccc(N(C)C)cc3)c(C#CCO)c2c1 | 8.02% [at 0.501 µM] | –
Cc1ccc(Nc2ccc(C(N)=O)cc2[N+](=O)[O-])cc1 | 25% | –
COc1ccc(NC(=O)CN(C)C(=O)c2ccc(COc3ccccc3)o2)cc1 | 8.51% [at 102 µM] | –
CCN1CCN(CCCCOc2ccccc2F)CC1 | – | 10 µM (active)
CC(Oc1ccccc1)C(=O)Nc1oc(-c2ccco2)c(-c2ccco2)c1C#N (configuration not stated) | – | 28.2 µM (active)
CC(C)C(=O)Nc1nnc(SCC(=O)N2C(C)CCCC2C)s1 (configuration not stated) | – | 79.4 µM (active)
COc1cccc(C(=O)NC2(C(F)(F)F)C(=O)Nc3c2c(=O)[nH]c(=O)n3-c2ccc(C)cc2)c1 (configuration not stated) | -0.967% | –
Cc1cccc(C(=O)N2CCc3c([nH]c4ccccc34)C2CC(C)C)n1 (configuration not stated) | -45.6% [at 102 µM] | –
O=C1C(=O)N(CCCN2CCOCC2)C(c2ccc([N+](=O)[O-])cc2)/C1=C(\O)c1ccc2c(c1)OCCO2 (configuration not stated) | -12.3% [at 0.0925 µM] | –
CCNC(=S)Nc1cccc(Cl)c1C | 19.4% | –
O=C(Nc1cc(Cl)ccc1N1CCOCC1)c1ccc(N2CCCC2=O)cc1 | -16.7% [at 102 µM] | –
CCCCN(C(=O)c1ccc(C)o1)c1c(N)n(CCCC)c(=O)[nH]c1=O | 4.93% [at 0.501 µM] | –
CC(C)n1ncc2c(C(=O)NCc3ccccc3CN(C)C)cc(C3CC3)nc21 | -9.59% | –

SMILES | activity, negative = inhibition | Potency
COc1ccc(Cc2nnc(NC(=O)Cc3cccs3)s2)cc1 | – | 39.8 µM (active)
Cc1ccc(C(C)(C)C)c(OCCCCN2CCCC2)c1 | – | 8.91 µM (active)
CCN(CC)CCn1cnc2c1c(=O)[nH]c(=O)n2Cc1ccccc1 | 20.1% [at 2.33 µM] | –
CC(C)c1ccc(NC2CCCN(C(=O)c3ccncc3)C2)cc1 (configuration not stated) | 13.6% [at 102 µM] | –
COc1ccc(N2CCN(C3CCCCC3NS(=O)(=O)c3ccccc3)CC2)cc1 (configuration not stated) | – | 22.4 µM (active)
O=C1[C@H]2[C@@H](c3ccc(F)cc3)N3C(=O)N(c4ccc(C(F)(F)F)cc4)C(=O)[C@@]3(Cc3ccccc3)[C@H]2C(=O)N1C1CCCCC1 | 1.06% [at 12.7 µM] | –
CN(C)S(=O)(=O)c1cccc(NC(=O)COc2ccc3ccccc3c2)c1 | -10.1% [at 12.7 µM] | –
CNC(=S)NNC(=O)c1oc2nc(-c3ccccc3)cc(-c3ccco3)c2c1N | – | 10 µM (active)
COc1ccc(Nc2ncc(C(=O)Nc3cc(C)ccc3OC)c3ccccc23)cc1 | -0.322% | –
O=C(CSc1nnc(-c2cccnc2)n1CCc1ccccc1)NCc1ccccc1 | 16.6% | –
COc1ccc(/C=C2/C(=O)OCc3cc(OC)c(OC)cc32)c(OC)c1 | 20.5% | –
c1cncc(-c2nc(N3CCNCC3)c3ccccc3n2)c1 | 8.14% [at 0.501 µM] | –
Cc1cc(C(=O)COc2ccccc2Cl)c(C)n1C1CC1 | 15.7% [at 0.501 µM] | –
CC(=O)c1sc(N)nc1C | -2.73% [at 2.33 µM] | –
CC(=O)N1CCN(c2ccccc2NC(=S)NC(=O)c2cc3ccccc3o2)CC1 | 10.6% [at 102 µM] | –
CCN(CC(=O)Nc1ccc(NC(C)=O)cc1)C(=O)CSC(=S)N1CCCC1 | -6.65% [at 12.7 µM] | –
COc1ccccc1-n1ccnc1SCC(=O)NC(C)(C)C | 19.7% [at 102 µM] | –
COCCN(C(=O)COC(=O)Cc1cccc(OC)c1)c1c(N)n(Cc2ccccc2)c(=O)[nH]c1=O | -40.6% [at 102 µM] | –
O=C(Nc1ccccc1)C1CCN(C(=O)c2ccc(Br)cc2)CC1 | -4.25% [at 102 µM] | –
COc1cc(CNCCSc2nnnn2C)ccc1OCc1ccc(Cl)cc1Cl | -31.5% | –
Cc1nnc(SCC(N)=O)n1CC1CCCO1 (configuration not stated) | -0.186% [at 2.33 µM] | –
C[C@@H]1NC(=O)[C@@]2(C)[C@@H](c3ccccc3)[C@H]3COc4ccccc4[C@@H]3N2C1=O | -3.98% [at 0.501 µM] | –
